Assay outcomes (PubChem)
BoNT A protease = BoNT A light chain protease inhibition | multiplex microsphere protease substrate cleavage, flow cytometry | inhibition, % at 10 µM | actives 0.17% (n = 360,000) | AID 588499; also: plate controls were buffer without enzyme for full effect and enzyme alone for no effect
PfHsp40 rescue = restores yeast growth despite PfHsp40 toxicity; S. cerevisiae expressing PfHsp40, growth rescue, ATP luminescence; growth rescue, % at 12.5 µM; actives 0.68% (n = 340,000); in the data active = growth rescue above about 28%, passing the limit was not always enough; inconclusive = no clear call, values can overlap the other calls;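 also: yeast W303a lacking pdr1 and pdr3 grown in galactose medium; growth measured after three days at 30 °C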
Autofluor counter = compound fluorescence in toxin protease inhibitor counterscreen; compound autofluorescence counterscreen, microsphere flow cytometry; stronger effect = higher value; actives 3.1% (n = 360,000); fluorescence intensity (concentration not given with the values); in the data active = fluorescence intensity above about 16000; inconclusive = no clear call, values can overlap the other calls
BoNT-F LC inh = inhibitors of Botulinum neurotoxin F light chain protease | Multiplex microsphere protease cleavage assay, flow cytometry | inhibition, % at 10 µM | actives 0.22% (n = 360,000) | AID 588497; in the data active = inhibition above about 35%, passing the limit was not always enough; inconclusive = no clear call, values can overlap the other calls; also: plate controls were buffer without enzyme for full effect and enzyme alone for no effect
MazF activator = activators of E. coli MazEF toxin-antitoxin RNase | FAM/BHQ RNA-DNA oligo cleavage fluorescence, 5 h | P0AE70 | actives 0.32% (n = 350,000) | activation, % at 20 µM; in the data active = activation above about 50%
Anthrax LF prot = blocks Bacillus anthracis lethal factor protease; P15917; multiplex microsphere protease cleavage assay, LF; inhibition, % at 10 µM; actives 0.12% (n = 360,000); AID 588501; also: plate controls were buffer without enzyme for full effect and enzyme alone for no effect
Active calls of the source: *; i = inactive; u = inconclusive; x = no result given. Rows were chosen to be rich in hits. Some 4.3% of all compounds tested hit in one or more screens of this group. Rule as the data show it, unless noted: active = inhibition above about 30%; inconclusive = no clear call, values can overlap the other calls; inactive = below that.

SMILES | BoNT A protease | PfHsp40 rescue | Autofluor counter | BoNT-F LC inh | MazF activator | Anthrax LF prot
O=C(NC(=S)Nc1ncc(Br)cc1Br)c1cncc(Br)c1 | 2 | 0 | 10432 | 2 | -14 | 0
Cc1ccccc1-n1c(O)c(C=Nc2ccc3c(c2)OCO3)c(=O)[nH]c1=O | u | -1 | 22656* | 1 | 2 | -2
C=CCN(C(=O)c1csnn1)C(C(=O)NC1CCCC1)c1c(F)cccc1Cl (stereo not drawn) | 0 | -1 | 4272 | -5 | -8 | 3
COc1cc2nc(C3CC3)n(NC(=O)c3ccc(F)cc3)c(=O)c2cc1OC | u | -1 | 24457* | -3 | 1 | -1
CCN(CC(=O)Nc1ccc(NC(C)=O)cc1)C(=O)c1cc([N+](=O)[O-])ccc1Sc1ccc(Cl)cc1 | 0 | 1 | 4237 | -12 | -10 | 0
CC(=O)Nc1ccc(/C=N/Nc2nc3ccccc3s2)cc1 | 0 | 0 | 4317 | 0 | 8 | -2
C=CCN=C(NC#N)SCCc1ccccc1 | -3 | -1 | 20089* | -5 | -5 | -7
Oc1ccc(Br)cc1-c1cc(-c2ccccc2)n[nH]1 | -1 | 21 | 3292 | -10 | 24 | -1
COC(=O)c1c(NC(=O)c2ccccc2)sc2c1CC(C)(C)OC2 | u | 0 | 16350* | -2 | -3 | -12
Cc1cccc(Cn2nc(-n3cccc3)c3c(C)cc(C)nc32)c1 | 0 | 3 | 4571 | 0 | 0 | -4
C(=N\n1cnnc1)/c1ccc2c(c1)OCCO2 | 0 | 0 | 7927 | -1 | 10 | -2
CC(=O)Nc1ccc(S(=O)(=O)N2CCN(CC(O)COc3ccc4ccccc4c3)CC2)cc1 (stereo not drawn) | u | 0 | 23688* | 2 | 2 | -1
COc1ccc(Oc2c(C)oc3cc(OC(=O)N4CCOCC4)ccc3c2=O)cc1 | -1 | -2 | 16237* | 1 | 0 | -2
CC(C)CCCCCCCCCCCCC(=O)NCC(=O)NC1C(O)C(O)C(Nc2ncnc3nc[nH]c23)OC1C(O)CO (stereo not drawn) | 0 | -2 | 2811 | -5 | -22 | 3
Cc1c(Cl)cccc1NC(=O)CN1CCC(C(O)(c2ccccc2)c2ccccc2)CC1 | -4 | 0 | 21085* | -7 | -9 | 1
COCCOC(=O)C1=C(C)N=C2SCCC(=O)N2C1c1ccc(C(=O)OC)cc1 (stereo not drawn) | 0 | 0 | 3273 | -10 | 6 | 1
CCC(C)OC(=O)C1C(c2ccccc2)C(C(=O)O)C1c1ccccc1 (stereo not drawn) | -1 | 1 | 10259 | -2 | -7 | -8
CCOC(=O)c1cc2c(ccn2-c2ccc(F)cc2)n1CC(=O)N(CC)CC | -1 | 1 | 5234 | -5 | 2 | -2
O=c1oc2cc(O)ccc2cc1-c1nc2c(s1)CCc1ccccc1-2 | 47* | 0 | 4485 | 7 | i | 17
C=CCNC(=O)CCCc1ccccc1 | 0 | -1 | 23759* | -2 | 10 | -1
COc1ccccc1-n1c(/C=C/c2ccccn2)nc2ccccc2c1=O | 1 | 1 | 3180 | 6 | -2 | -4
Cc1ccc(NC(=O)COc2nc(C)cs2)cc1 | -1 | -1 | 16659* | -2 | -1 | -1
CSc1nc(NC(C)(C)C)nc(Oc2ccc(=O)[nH]n2)n1 | 1 | 1 | 19465* | -1 | 4 | -4
CS(=O)(=O)N1CCN(C(=O)Cc2cccs2)CC1 | u | 0 | 16441* | -2 | 6 | -1
COc1ccc(NC(=O)c2c(NC(=O)CCC(=O)O)sc(-c3ccccc3)c2C)cc1 | 0 | 2 | 2251 | -4 | -6 | 0
SMILES | BoNT A protease | PfHsp40 rescue | Autofluor counter | BoNT-F LC inh | MazF activator | Anthrax LF prot
CCn1c(SCC(=O)c2ccc(Br)cc2)nnc1C(C)NC(=O)Cc1ccc(OC)cc1 (stereo not drawn) | -4 | -1 | 17649* | -5 | 1 | -10
Cc1ncsc1C(=O)Nc1nc2c(s1)CC(C)CC2 (stereo not drawn) | -1 | 2 | 16464* | -2 | -2 | -6
COc1ccc(CCNCc2ccccn2)cc1OC | -2 | -2 | 16567* | -3 | 0 | -4
O=C(CCCCCN1C(=O)c2ccccc2C1=O)Nc1nccs1 | 2 | 1 | 21980* | 2 | -10 | 1
c1ccc(CCn2c(C3CC3)nc3ccccc32)cc1 | 0 | 0 | 16345* | -5 | 6 | 0
CC(=O)Oc1ccc(N2C(=O)CCC2=O)cc1 | 1 | 0 | 3030 | u | 2 | 9
C=CCNc1nc(N(c2ccccc2)c2ccccc2)nc(-n2ccnc2)n1 | -3 | -1 | 20613* | -6 | -5 | 0
CCCc1cc(C(N)=O)c(NC(=O)c2ccoc2C)s1 | -8 | 9 | 23003* | -12 | 12 | -1
Cc1ccccc1C(=O)N1CCN(c2ccc(NC(=O)c3ccco3)cc2Cl)CC1 | -1 | 2 | 3420 | 0 | -15 | 5
Clc1ccccc1CN(Cc1ccco1)Cc1nnnn1C1CCCC1 | 0 | 331* | 4121 | 3 | -6 | 0
COC(=O)N/N=C/c1ccc(-c2cc(Cl)ccc2Cl)o1 | 0 | -1 | 1976 | -9 | 5 | -2
O=C(CN1CCN(Cc2ccccc2)C1=O)NCc1ccc(Cl)cc1 | -1 | 0 | 5174 | -5 | -1 | 0
COc1cc2c(c(OC)c1OC)-c1ccc(O)c(=O)cc1[C@@H](N)CC2 | 3 | 352* | 4001 | -17 | 3 | 6
Cc1occc1C(=O)NC(C)c1ccc2c(c1)OCO2 (stereo not drawn) | 0 | -1 | 10623 | -11 | 1 | -2
Cc1cc(NC(=O)CCCn2ccc([N+](=O)[O-])n2)n(Cc2ccc(F)cc2)n1 | -2 | 17 | 6037 | -7 | 5 | -6
O=S(=O)(c1ccc(-c2nnc(SCc3ccccc3)o2)cc1)N1CCCC1 | u | 0 | 19388* | 3 | -43 | 2
COc1ccccc1NC(=O)c1ccc(S(=O)(=O)N2CCOCC2)cc1 | u | 0 | 22270* | -4 | -6 | -5
CCCOc1ccc(N2C(=O)CC(N(C(=O)c3ccco3)c3ccc(OCCC)cc3)C2=O)cc1 (stereo not drawn) | u | -1 | 16880* | -5 | 3 | -2
O=C(O)c1cccc(S(=O)(=O)Nc2ccc3c(c2)OCO3)c1 | u | -1 | 21051* | 2 | 4 | 0
O=C1CC(c2ccccc2)(c2ccccc2)c2ccccc21 | -1 | 2 | 3928 | -6 | 2 | -4
